# High-throughput results from PubChem.
# aSyn yeast inh: alpha-synuclein toxicity inhibition in yeast; 370,000 compounds, 0.14% hits; Potency, µM (titrated, usually from 46.1 µM), inactives show top-dose growth rescue (activation), hits mostly activators; Yeast expressing alpha-synuclein, growth rescue, BacTiter-Glo, 24 h; further: % of control where 0% means no effect; nearly all actives have a fitted effect of over 65% in size
#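 Screening used galactose-induced yeast with toxic alpha-synuclein levels, exposed to compound for 24 hr at 30 deg C. Cell growth, read with BacTiter-Glo luminescence, gave the measured signal.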
# TDP-43 yeast inh: TDP-43 toxicity inhibition in yeast; TDP-43 expressing yeast growth rescue, BacTiter-Glo, 24 h; Potency, µM (series often up to 46.1 µM), inactives show at the highest dose growth rescue (activation), most hits filed as activators; 410,000 compounds, 1.8% hits; further: % of control where 0% means no effect; nearly all actives have a fitted effect of over 50% in size
#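 Growth rescue of TDP-43-toxic yeast measured as ATP luminescence (BacTiter-Glo). Cells grown to mid-log in raffinose, induced in galactose at OD600=0.02, exposed to compound 24 hr at 30 deg C.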
# FUS suppressor: suppressors of FUS proteinopathy in yeast; AID 1347120; Potency, µM (highest dose often 76.6 µM), actives largely listed as activators; S. cerevisiae FUS-expressing, growth rescue, OD600, 24 h; 390,000 compounds, 0.24% hits;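 further: plate controls were DMSO vehicle for no effect and reference control for full effect; nearly all actives have a fitted effect of over 55% in size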
#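 Quantitative HTS measuring growth restoration of FUS-toxic yeast. Galactose-induced cells (OD 0.005) were exposed 24hr at 30C to compounds at several concentrations, then absorbance at 600 nm was recorded.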
# Abeta yeast res: A-beta toxicity reversal in yeast; yeast expressing A-beta42, growth rescue, OD600, 48 h; response scale: 0% DMSO, 100% iron-clioquinol control; Potency, µM (titrated, usually from 46.1 µM), most hits filed as activators; 410,000 compounds, 0.063% hits; further: nearly all actives have a fitted effect of over 55% in size
#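 Yeast growth medium received pinned compounds, then yeast cells expressing toxic A-beta were added; plates incubated at 30 C for 48 hr. Growth read as absorbance at 600 nm, normalized to DMSO and equimolar FeCl3 plus clioquinol controls.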
# The depositor's hits bear a star; i = inactive; ? = inconclusive; nt = no result shown. This is a sample that favours compounds with a hit; in the whole collection about 2.1% have one here. The call rests on the fitted dose curve; in most records, active means well fitted curve in the direction sought with a large enough effect; inconclusive means small, poorly fitted or top-dose-only effect, or another doubt; inactive means no such curve, though single readings can be large; an effect the other way counts as inactive or inconclusive. Potency means the concentration at half of the fitted maximal effect.
SMILES,aSyn yeast inh,TDP-43 yeast inh,FUS suppressor,Abeta yeast res
CCN(CC)C(=S)SCC(=O)Nc1cccc(C(F)(F)F)c1,10.7%,12.6µM*,i,i
CCOC(=O)c1ccc(N/C(=N\S(=O)(=O)c2ccccc2C)c2ccccc2)cc1,5.5%,25.1µM*,i,i
COc1ccc(C(O)c2nc(-c3ccccc3)cs2)cc1 (configuration not stated),20.3%,35.5µM*,i,?
COc1ccc(/C=C2/C(=O)ON=C2C)cc1Br,-12.6%,-43.7%,i,i
Cc1c(Cl)cccc1NC(=O)C(CCS(C)(=O)=O)N1Cc2ccccc2C1=O (configuration not stated),nt,7.8%,i,i
COc1ccccc1CNC(=O)Cn1c(=O)nc(-c2ccccc2)c2ccccc21,nt,14.5%,i,i
COc1ccc(/C=C2\COc3ccccc3C2=O)cc1OC,23.4%,2.82µM*,i,i
C(=NN=C1c2ccccc2-c2ccccc21)c1c[nH]c2ccccc12,21.1%,12.6µM*,nt,i
Cc1ccc(C)c(N2CCN(C(=O)Cn3cnc4nc5c(cc4c3=O)CCCC5)CC2)c1,nt,-4.8%,i,i
C=CCNc1nc(-c2ccccn2)nnc1-c1ccccc1,?,?,i,i
Cn1c(CNC(=O)CSc2n[nH]c(-c3ccccc3)n2)nc2ccccc21,nt,14.5%,i,i
Clc1cccc(Cl)c1CON/C=N/c1ncnc2sccc12,4.8%,-0.5%,i,i
Cc1ccc(Nc2nc(-c3ccccc3)nc3ccccc23)cc1,-30.6%,12.6µM*,i,i
C/C(=N\Nc1ccc(F)cc1F)c1ccc(N2CCOCC2)cc1,18.4%,1.4%,i,i
O=C(Nc1ccccc1)c1cc(C2CCCN(C(=O)CCc3ccccc3)C2)on1 (configuration not stated),0.5%,17.8µM*,i,i
COCc1cc(C)nc2sc(C(=O)N3CCN(c4ccccc4)CC3)c(N)c12,1.5%,20µM*,i,i
O=C(Nc1ccccc1)c1ccccc1Oc1ccc(C(F)(F)F)cc1[N+](=O)[O-],18.0%,20µM*,i,i
COc1cc(OC)c(/C=C/c2cc3ccccc3c[n+]2C)c(OC)c1,-6.1%,nt,nt,nt
COc1ccccc1/C=C1/C(=O)ON=C1C,-9.2%,14.1µM*,i,i
COc1ccc(C(=O)N2c3ccccc3C=CC2C#N)cc1 (configuration not stated),-4.2%,18.4%,i,i
Cc1ccc(Cc2c(-c3cccc(Cl)c3)nc3ccc(Br)cn23)cc1,-20.3%,?,?,i
CCCS(=O)(=O)N1CCN(C(=O)c2ccc(-c3ccccc3)cc2)CC1,?,17.8µM*,i,i
CCSc1nnc(NC(=O)CSc2nccn2-c2cccc(C)c2C)s1,3.8%,15.8µM*,i,i
Cc1ccc(Cl)cc1NC(=O)Nc1nnc(N2CCCC(C)C2)s1 (configuration not stated),nt,6.6%,i,i
CC(=O)NC1CCCC1C#N (configuration not stated),-11.4%,nt,nt,nt
SMILES,aSyn yeast inh,TDP-43 yeast inh,FUS suppressor,Abeta yeast res
CC(C)CCNC(=O)CCCOc1ccccc1,-1.9%,8.9%,i,i
CCOc1ccc(-c2[nH]ncc2-c2ccc(Cl)cc2)c(O)c1,-45.6%,35.5µM*,i,i
CC1CCc2c(sc3nc(-c4cc5cc(Br)ccc5oc4=O)[nH]c(=O)c23)C1 (configuration not stated),nt,12.9%,i,i
COc1ccccc1/C=N/NC(=O)c1cccc(OC(F)(F)C(F)F)c1,-14.6%,-0.6%,nt,i
O=C(NCc1ccc(F)cc1)c1cc2cccc3c2n1CCS3,nt,14.1µM*,i,i
Cc1c(NC(=O)c2sc3ccccc3c2Cl)cccc1-c1nc2ccccc2o1,nt,-8.1%,i,i
O=C1CN(C(=O)COc2ccc(Cl)cc2)C(c2ccc(F)cc2)c2cc(Cl)ccc2N1 (configuration not stated),nt,?,i,i
CN(C)c1ccc(C=Nc2ccc(/C=C3\C=Cc4ccccc43)cc2)cc1,-33.4%,nt,nt,nt
CCc1nc2ccc(C(=O)Nc3cccc(OC)c3)cn2c1N(C)CCCc1ccccc1,-34.2%,35.5µM*,?,i
CCc1ccc(S(=O)(=O)Nc2cccc(-c3ccc(OC)nn3)c2)s1,nt,17.8µM*,?,i
c1ccc(OCCNc2ccn3nc(-c4ccccc4)cc3n2)cc1,3.4%,27.3%,i,i
COc1ccc(-c2cc(C(=O)N3CCN(c4ncccn4)CC3)c3ccccc3n2)cc1,-12.4%,12.6µM*,i,i
CC1CCc2nc(NC(=O)C3CC3)sc2C1 (configuration not stated),-9.1%,14.4%,i,i
CC1CCN(S(=O)(=O)c2cc(C(=O)NCc3ccccc3)n(C)c2)CC1,nt,17.5%,i,i
NS(=O)(=O)c1ccc(S(=O)(=O)c2ccccc2)nc1,-1.1%,-1.7%,i,i
CCCC1Cc2c(sc3nc(SC)nc(N)c23)CO1 (configuration not stated),-0.1%,-10.3%,i,i
CCOc1nc(Nc2ccccc2)nc(OCC)n1,4.6%,?,i,i
COc1cc(Nc2nc(SCC(=O)c3ccc(Cl)c(Cl)c3)nc3ccccc23)cc(OC)c1,nt,12.6µM*,i,i
CN[C@H]1C[C@H]2c3[nH]c4c(-c5cccc(C)c5)cccc4c3CCN2C(=O)[C@H]1[C@H](C)O,nt,nt,i,nt
CN1C(=O)c2cc(NC(=O)c3ccccc3)ccc2OC[C@H]2O[C@@H](CC(=O)NCC3CC3)CC[C@@H]21,nt,nt,i,nt
COCCNC(=O)/C(C#N)=C/c1ccccc1Br,-3.1%,22.4µM*,i,i
CCOc1ccc(C(C(=O)NC2CCCC2)N(CCCO)C(=O)c2ccc(-c3ccccc3)[nH]2)cc1 (configuration not stated),0.3%,-13.1%,35.5µM*,i
COc1ccc(Sc2nc(-c3ccccn3)ncc2OC)cc1,12.7%,2.2%,i,?
CC(NC(=O)c1cnn2c1NC(=C1CC1)C=C2C(F)F)c1ccncc1 (configuration not stated),8.8%,nt,nt,nt
CCOc1ccc(CC(=O)NCc2ccc3c(c2)CCN3C(=O)c2ccccc2)cc1OCC,nt,0.0%,i,i
SMILES,aSyn yeast inh,TDP-43 yeast inh,FUS suppressor,Abeta yeast res
CNC(=O)C(=O)Nc1ccc2c(c1)N(S(=O)(=O)c1cccs1)CCC2,8.7%,15.8µM*,i,i
COc1ccc(C(=O)O/N=C(\C)c2cnccn2)cc1,7.8%,17.8µM*,i,i
O=C(c1ccco1)N1CCN(c2ccc([N+](=O)[O-])cc2Cl)CC1,1.9%,14.1µM*,i,i
Cc1ccc(CSc2nc3ccsc3c(=O)n2Cc2ccccn2)cc1,2.6%,35.5µM*,nt,i
CC(C)(C)S(=O)N1Cc2cc(C(=O)NCc3ccc(Oc4ccccc4)cc3)nc(-c3cccc(-c4cc5ccccc5o4)c3)c2[C@@H]1CCO (some centres not stated),-32.2%,22.4µM*,31.6µM*,i
COc1cccc(N2CCN(C3CC(=O)N(c4ccc(F)c(Cl)c4)C3=O)CC2)c1 (configuration not stated),-6.6%,12.6µM*,i,i
CC(C)(C)C(=O)C1=C(O)C(=O)N(Cc2ccccc2)C1c1ccccc1Cl (configuration not stated),12.4%,12.6µM*,i,i
COc1ccc(NC(=O)c2ccc(-c3ccccc3C(F)(F)F)o2)cc1,-13.0%,12.6µM*,i,i
